Measurements: PubChem BioAssay AID1159580 (chemical genetic matrix, 2015)
Hit rate of the full screen: of about 5,500 compounds, about 2,000 (36%) were called active. Another 18% or so got no clear call; they are omitted. Rule as the data show it: active = normalized growth mostly below about 0.91 (no sharp cut-off); inconclusive = no clear call, values can overlap the other calls; inactive = mostly above about 0.92. Some of the results follow.

Assay: chemical genetic growth profiling, strain panel (AID 1159580);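 also: tested at 20 µM; growth read once vehicle control cultures reached saturation at 30 °C; 1 = growth at the plate median or of vehicle wells; lower values mean less growth of the strain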
Settings: growth OD

Measured: normalized growth

CC(C)=CCC/C(C)=C/CO
inactive: S. cerevisiae deletion strains, locus YJR075W, strain HOC1, stronger effect = lower value 1.01 | S. cerevisiae deletion strains, locus YKL009W, strain mrt4, stronger effect = lower value 0.918 | S. cerevisiae deletion strains, locus YKL068W, stronger effect = lower value 0.993 | S. cerevisiae deletion strains, locus YKL085W, strain MDH1 (second series), stronger effect = lower value 0.98 | S. cerevisiae deletion strains, locus YKL085W, strain MDH1, stronger effect = lower value 0.98 | S. cerevisiae deletion strains, locus YKL160W, strain elf1, stronger effect = lower value 1.01 | S. cerevisiae deletion strains, locus YKL190W, strain CNB1, stronger effect = lower value 1.01 | S. cerevisiae deletion strains, locus YKR001C, strain vps1, stronger effect = lower value 0.99 | S. cerevisiae deletion strains, locus YKR026C, strain gcn3, stronger effect = lower value 0.985 | S. cerevisiae deletion strains, locus YKR091W, strain srl3, stronger effect = lower value 0.986 | S. cerevisiae deletion strains, locus YLL001W, strain dnm1, stronger effect = lower value 0.994 | S. cerevisiae deletion strains, locus YLL026W, stronger effect = lower value 0.998 | S. cerevisiae deletion strains, locus YLL041C, strain sdh2, stronger effect = lower value 0.98 | S. cerevisiae deletion strains, locus YLR027C, strain aat2, stronger effect = lower value 0.996 | S. cerevisiae deletion strains, locus YLR039C, strain RIC1, stronger effect = lower value 1.01 | S. cerevisiae deletion strains, locus YLR058C, strain SHM2, stronger effect = lower value 1.01 | S. cerevisiae deletion strains, locus YLR102C, strain apc9, stronger effect = lower value 0.991 | S. cerevisiae deletion strains, locus YLR113W, strain HOG1, stronger effect = lower value 0.984 | S. cerevisiae deletion strains, locus YLR221C, strain rsa3, stronger effect = lower value 0.947 | S. cerevisiae deletion strains, locus YLR258W, strain gsy2, stronger effect = lower value 1 | S. cerevisiae deletion strains, locus YLR262C, strain YPT6 (second series), stronger effect = lower value 0.978 | S. cerevisiae deletion strains, locus YLR262C, strain YPT6, stronger effect = lower value 1.03 | S. cerevisiae deletion strains, locus YLR268W, strain sec22, stronger effect = lower value 0.966 | S. cerevisiae deletion strains, locus YLR320W, strain mms22, stronger effect = lower value 0.96 | S. cerevisiae deletion strains, locus YLR330W, strain CHS5, stronger effect = lower value 1.01 | S. cerevisiae deletion strains, locus YLR342W, strain FKS1 (second series), stronger effect = lower value 1.04 | S. cerevisiae deletion strains, locus YLR342W, strain FKS1, stronger effect = lower value 0.974 | S. cerevisiae deletion strains, locus YLR357W, strain rsc2, stronger effect = lower value 0.986 | S. cerevisiae deletion strains, locus YLR370C, strain arc18, stronger effect = lower value 0.983 | S. cerevisiae deletion strains, locus YLR371W, strain rom2, stronger effect = lower value 0.985 | S. cerevisiae deletion strains, locus YLR384C, strain iki3, stronger effect = lower value 0.981 | S. cerevisiae deletion strains, locus YLR418C, strain cdc73, stronger effect = lower value 0.975 | S. cerevisiae deletion strains, locus YML016C, strain PPZ1, stronger effect = lower value 1.02 | S. cerevisiae deletion strains, locus YML032C, strain rad52, stronger effect = lower value 0.991 | S. cerevisiae deletion strains, locus YML120C, strain ndi1, stronger effect = lower value 1.01 | S. cerevisiae deletion strains, locus YML124C, strain tub3, stronger effect = lower value 0.991 | S. cerevisiae deletion strains, locus YMR058W, strain fet3, stronger effect = lower value 0.972 | S. cerevisiae deletion strains, locus YMR078C, strain ctf18, stronger effect = lower value 0.98 | S. cerevisiae deletion strains, locus YMR125W, strain sto1, stronger effect = lower value 1.01 | S. cerevisiae deletion strains, locus YMR129W, stronger effect = lower value 0.994 | S. cerevisiae deletion strains, locus YMR205C, strain PFK2, stronger effect = lower value 1.01 | S. cerevisiae deletion strains, locus YMR223W, strain ubp8, stronger effect = lower value 1.01 | S. cerevisiae deletion strains, locus YMR231W, strain pep5, stronger effect = lower value 0.983 | S. cerevisiae deletion strains, locus YMR263W, strain SAP30, stronger effect = lower value 1.02 | S. cerevisiae deletion strains, locus YMR307W, strain GAS1, stronger effect = lower value 1.01 | S. cerevisiae deletion strains, locus YNL067W, strain RPL9B, stronger effect = lower value 1.01 | S. cerevisiae deletion strains, locus YNL071W, strain lat1, stronger effect = lower value 0.988 | S. cerevisiae deletion strains, locus YNL128W, strain TEP1, stronger effect = lower value 1.01 | S. cerevisiae deletion strains, locus YNL153C, strain GIM3, stronger effect = lower value 0.998 | S. cerevisiae deletion strains, locus YNL183C, strain NPR1, stronger effect = lower value 0.991 | S. cerevisiae deletion strains, locus YNL209W, strain ssb2, stronger effect = lower value 0.99 | S. cerevisiae deletion strains, locus YNL233W, strain BNI4, stronger effect = lower value 1.01 | S. cerevisiae deletion strains, locus YNL248C, strain rpa49, stronger effect = lower value 0.969 | S. cerevisiae deletion strains, locus YNL250W, strain rad50, stronger effect = lower value 0.992 | S. cerevisiae deletion strains, locus YNL271C, strain bni1, stronger effect = lower value 0.975 | S. cerevisiae deletion strains, locus YNL298W, strain CLA4, stronger effect = lower value 0.991 | S. cerevisiae deletion strains, locus YNL307C, strain MCK1, stronger effect = lower value 1 | S. cerevisiae deletion strains, locus YNL322C, strain KRE1 (second series), stronger effect = lower value 0.984 | S. cerevisiae deletion strains, locus YNL322C, strain KRE1, stronger effect = lower value 1.01 | S. cerevisiae deletion strains, locus YNR049C, strain mso1, stronger effect = lower value 0.984 | S. cerevisiae deletion strains, locus YNR052C, strain pop2, stronger effect = lower value 0.987 | S. cerevisiae deletion strains, locus YOL006C, strain TOP1, stronger effect = lower value 0.999 | S. cerevisiae deletion strains, locus YOL012C, strain htz1 0.813 | S. cerevisiae deletion strains, locus YOL147C, strain pex11, stronger effect = lower value 0.996 | S. cerevisiae deletion strains, locus YOR001W, strain rrp6, stronger effect = lower value 0.923 | S. cerevisiae deletion strains, locus YOR061W, strain CKA2, stronger effect = lower value 1.02 | S. cerevisiae deletion strains, locus YOR069W, strain VPS5, stronger effect = lower value 1.01 | S. cerevisiae deletion strains, locus YOR070C, strain gyp1, stronger effect = lower value 0.987 | S. cerevisiae deletion strains, locus YOR080W, strain dia2, stronger effect = lower value 0.987 | S. cerevisiae deletion strains, locus YOR083W, strain WHI5, stronger effect = lower value 1.02 | S. cerevisiae deletion strains, locus YOR106W, strain vam3, stronger effect = lower value 1.02 | S. cerevisiae deletion strains, locus YOR136W, strain idh2, stronger effect = lower value 0.994 | S. cerevisiae deletion strains, locus YOR144C, strain elg1, stronger effect = lower value 0.994 | S. cerevisiae deletion strains, locus YOR184W, strain ser1, stronger effect = lower value 0.949 | S. cerevisiae deletion strains, locus YOR231W, strain MKK1, stronger effect = lower value 0.983 | S. cerevisiae deletion strains, locus YOR265W, strain rbl2, stronger effect = lower value 0.989 | S. cerevisiae deletion strains, locus YOR270C, strain vph1, stronger effect = lower value 0.953 | S. cerevisiae deletion strains, locus YOR290C, strain snf2, stronger effect = lower value 1 | S. cerevisiae deletion strains, locus YOR316C, strain cot1, stronger effect = lower value 0.992 | S. cerevisiae deletion strains, locus YPL051W, strain arl3, stronger effect = lower value 0.996 | S. cerevisiae deletion strains, locus YPL055C, strain LGE1, stronger effect = lower value 1.04 | S. cerevisiae deletion strains, locus YPL078C, strain atp4, stronger effect = lower value 1.01 | S. cerevisiae deletion strains, locus YPL106C, strain sse1, stronger effect = lower value 0.977 | S. cerevisiae deletion strains, locus YPL240C, strain hsp82, stronger effect = lower value 0.99 | S. cerevisiae deletion strains, locus YPL241C, strain CIN2, stronger effect = lower value 1 | S. cerevisiae deletion strains, locus YPL256C, strain CLN2, stronger effect = lower value 1.05 | S. cerevisiae deletion strains, locus YPR119W, strain clb2, stronger effect = lower value 0.991 | S. cerevisiae deletion strains, locus YPR141C, strain kar3, stronger effect = lower value 0.991 | S. cerevisiae deletion strains, locus YPR163C, strain tif3, stronger effect = lower value 0.987 | S. cerevisiae deletion strains, locus YPR167C, strain met16, stronger effect = lower value 0.995 | S. cerevisiae deletion strains, strain wtn01, stronger effect = lower value 0.987 | S. cerevisiae strains, strain wild type, stronger effect = lower value 1.02
